APEX1 inh: inhibitors of human APE1 endonuclease; P27695; recombinant APE1, TAMRA/BHQ-2 abasic DNA cleavage fluorescence; Potency, µM (top dose mostly 65.8 µM), without a hit: at the highest dose activity change, negative = inhibition, usual class: inhibitors; 350,000 compounds, 0.35% hits; AID 2517;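 note: plate controls were vehicle for no effect and reference inhibitor for full effect; nearly all actives have a fitted effect of over 55% in size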
Target sequence (P27695 whole entry, looked up): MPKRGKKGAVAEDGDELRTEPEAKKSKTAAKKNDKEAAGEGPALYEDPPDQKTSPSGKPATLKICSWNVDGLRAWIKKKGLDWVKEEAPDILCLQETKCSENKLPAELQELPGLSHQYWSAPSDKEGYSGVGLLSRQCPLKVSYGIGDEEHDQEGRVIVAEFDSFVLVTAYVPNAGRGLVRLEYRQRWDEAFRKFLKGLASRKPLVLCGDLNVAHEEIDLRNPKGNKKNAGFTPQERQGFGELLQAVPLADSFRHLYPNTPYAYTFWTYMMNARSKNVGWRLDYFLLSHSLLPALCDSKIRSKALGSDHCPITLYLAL
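Enzyme (0.75 nM final) and test compound are incubated 15 min at room temperature before adding 50 nM quenched THF abasic-site duplex. Cleavage dequenches TAMRA, followed at 525/598 nm over three reads one minute apart.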
PGK inhibitor: blocks T. brucei phosphoglycerate kinase; 380,000 compounds, 0.043% hits; PGK/GAPDH coupled, Kinase-Glo luminescence, 60 min; Potency, µM (titrated, usually from 57.5 µM), for inactives: at the highest dose activity change, negative = inhibition, hits mostly inhibitors; AID 602233; P07378; note: nearly all actives have a fitted effect of over 60% in size
Target sequence (P07378 whole entry, looked up): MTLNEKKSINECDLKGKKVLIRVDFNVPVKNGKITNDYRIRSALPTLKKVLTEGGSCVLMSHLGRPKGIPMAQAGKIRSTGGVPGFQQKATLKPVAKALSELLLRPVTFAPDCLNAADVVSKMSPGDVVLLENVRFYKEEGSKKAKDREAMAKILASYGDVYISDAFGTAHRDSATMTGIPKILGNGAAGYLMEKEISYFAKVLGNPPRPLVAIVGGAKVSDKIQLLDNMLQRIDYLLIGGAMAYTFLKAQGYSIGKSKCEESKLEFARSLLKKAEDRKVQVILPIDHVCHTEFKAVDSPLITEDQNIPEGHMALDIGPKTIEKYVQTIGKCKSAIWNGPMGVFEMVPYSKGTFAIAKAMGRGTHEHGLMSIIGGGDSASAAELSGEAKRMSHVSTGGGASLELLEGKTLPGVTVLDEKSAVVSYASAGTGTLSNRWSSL
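Recombinant glycosomal PGK reaction used 1,3-bisphosphoglycerate generated in-well by GAPDH (100nM final) in 100mM TEA pH 7.6, 5mM MgCl2, 0.01% Tween-20. After 60 minutes at room temperature, ATP was read by Kinase-Glo Plus luminescence end-point.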
RECQ1 inh-1: RECQ1 (human) helicase inhibition. P46063. 240,000 compounds, 0.54% hits. AID 2549. RECQ1 DNA unwinding, red fluorescence kinetic read. Potency, µM (top dose mostly 57.3 µM), inactives show at the top dose activity, negative = inhibition, actives largely listed as inhibitors;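 note: plate controls were vehicle for no effect and no enzyme for full effect; nearly all actives have a fitted effect of over 30% in size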
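50 nM RECQ1T1 preincubated 15 min with compound in Tris pH 8.0 buffer with MgCl2, DTT, Tween-20 and 2.5 ug/ml poly(dI-dC); started with 200 nM TAMRA/BHQ-2 forked duplex and 2 mM ATP. Unwinding read as fluorescence (525/598 nm), two reads 2 h apart.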
GLS inhibitor: inhibitors of human glutaminase (GLS); AID 624170; 410,000 compounds, 0.21% hits; O94925; GLS enzymatic activity, qHTS titration; Potency, µM (top dose mostly 45.5 µM), for the others: at the highest dose activity change, negative = inhibition, usual class: inhibitors
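hKGA in 45 mM KH2PO4 (pH 8.2), 0.02% Tween-20 with compound, then 1mM L-Glutamine (stock as added) plus glutamate oxidase/HRP/Amplex red coupling mix. Fluorescence read initially and after 30 min at RT; signal change reflects glutamate formation.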
BLM helicase inh: inhibitors of human Bloom syndrome helicase BLM | P54132 | Potency, µM (top dose mostly 56.1 µM), for the others: at the highest dose activity change, negative = inhibition, actives largely listed as inhibitors | recombinant BLM DNA unwinding, fluorescence dequenching | AID 2528 | 350,000 compounds, 0.2% hits;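 note: plate controls were vehicle for no effect and no enzyme for full effect; nearly all actives have a fitted effect of over 35% in size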
FEN1 inh: human FEN1 inhibition; AID 588795; 390,000 compounds, 0.35% hits; P39748; Potency, µM (top dose mostly 114 µM), without a hit: at the highest dose activity change, negative = inhibition, hits mostly inhibitors; Recombinant FEN1 flap cleavage, fluorescence, 15 min; note: nearly all actives have a fitted effect of over 65% in size
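Read-out was taken twice, immediately and after 15 min, following addition of 50 nM substrate to 10 nM FEN1 that had sat with test compound for 15 min at room temperature. Curves came from a four-parameter Hill model.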
RECQ1 inh conf: confirmation of human RECQ1 helicase inhibitors; shares compounds with RECQ1 inh-1; RECQ1 helicase DNA unwinding, fluorescence; Potency, µM (highest dose often 229 µM), inactives show at the highest dose activity change, negative = inhibition, most hits filed as inhibitors; 610 compounds, 28% hits; AID 2708; note: nearly all actives have a fitted effect of over 45% in size
ADP FP counter: ADP displacement flagged in RECQ1 inhibitor counter-screen; shares compounds with RECQ1 inh-1; ADP fluorescence polarization displacement counterscreen; Potency, µM (top dose mostly 228 µM), inactives show at the highest dose activity change, negative = inhibition, most hits filed as inhibitors; 530 compounds, 27% hits; note: nearly all actives have a fitted effect of over 45% in size
RECQ1 inh-2: RECQ1 helicase inhibition confirmed, round 2; 1,100 compounds, 15% hits; shares compounds with RECQ1 inh-1; recombinant RECQ1 DNA unwinding, red fluorescence; Potency, µM (top dose mostly 119 µM), without a hit: top-dose activity, negative = inhibition, hits mostly inhibitors; note: nearly all actives have a fitted effect of over 50% in size
Starred values were filed as active, the others as inactive; i = inactive; ? = inconclusive; nt = not tested or not shown; + = active, no number; [ ] = another dose, or the depositor's remark. A selection: hits, their analogues and other compounds. The true share with any hit is near 0.86%. Calls come from the whole dose curve; as a rule, active = well fitted curve in the direction sought with a large enough effect; inconclusive = small, poorly fitted or top-dose-only effect, or another doubt; inactive = no such curve, though single readings can be large; an effect the other way counts as inactive or inconclusive. Unless noted, % is set by controls: 0 for no effect and ±100 for the full control effect; potency is the fitted concentration of half-maximal effect.

SMILES	APEX1 inh	PGK inhibitor	RECQ1 inh-1	GLS inhibitor	BLM helicase inh	FEN1 inh	RECQ1 inh-2	others
O=C(/C=C/c1ccccc1)NCCc1ccccc1	7.9µM*	?	18µM*	-21%	-20%	-7%	?	RECQ1 inh conf=11%[114 µM];ADP FP counter=?
CNc1ccccc(C(=O)/C=C/c2ccccc2OC)c1=O	-4%	-3%	25µM*	11%	-15%	0%	?
CC(C)C[C@@H](NC(=O)[C@@H](COC(C)(C)C)NC(=O)[C@H](Cc1ccc(O)cc1)NC(=O)[C@@H](CO)NC(=O)[C@@H](Cc1c[nH]c2ccccc12)NC(=O)[C@@H](Cc1cnc[nH]1)NC(=O)[C@@H]1CCC(=O)N1)C(=O)N[C@H](CCCN=C(N)N)C(=O)N1CCC[C@H]1C(=O)NNC(N)=O	nt	nt	nt	39%	nt	nt	nt
Cc1c(/C=C(\C#N)C(=O)Nc2cccc(Cl)c2)c2ccccc2n1Cc1ccccc1Cl	nt	8%	nt	2%	-8%	2%	nt
O=C1CCCC2=C1C(c1ccc(O)c(O)c1)c1c(ccc3ncccc13)N2 (stereo unspecified)	10µM*	?	11µM*	?	-10%	?	?	RECQ1 inh conf=?;ADP FP counter=?
Cc1nc(/N=C(\N)NC(=O)N2c3ccccc3Sc3ccccc32)nc2ccccc12	-9%	-5%	-6%	3%	6%	1%	nt	RECQ1 inh conf=3%;ADP FP counter=-5%
O=c1c2c(-c3ccco3)csc2nc(SCc2cn3cccnc3n2)n1-c1ccccc1	-2%	1%	13µM*	2%	-11%	1%	-22%
O=C(Nc1cc2c(oc1=O)CCCC2=O)c1ccc(Cl)cc1	?	?	14µM*	?	?	56µM*	nt	RECQ1 inh conf=14µM*;ADP FP counter=?
COc1ccc(Cn2c(O)c(C=Nc3ccccc3C(=O)O)c3ccccc3c2=O)cc1	-9%	-12%	-9%	2%	?	?	nt
S=C(NCc1ccco1)Nc1ccc(Oc2ccc(Cl)cc2)cc1	18%	i	?	2%	-14%	-22%	-28%
CC(C)(C)n1ncc2c(=O)n(Cc3cccc(Cl)c3Cl)cnc21	20%	nt	nt	nt	nt	-4%	nt
CCc1ccc2[nH]c(=O)c(CN(Cc3ccccc3)Cc3nnnn3Cc3ccco3)cc2c1	?	-4%	32µM*	10%	-29%	-20%	-17%
O=C(NCc1ccccn1)C1CCN(S(=O)(=O)c2cc(Cl)ccc2Cl)CC1	19%	-8%	?	-12%	0%	-1%	-4%
O=C(NCc1ccc2c(c1)OCO2)C1CCCN(S(=O)(=O)c2cccnc2)C1 (stereo unspecified)	13%	4%	?	1%	1%	17%	-3%
CCOC(=O)CCSCC(=O)Nc1nnc(C)s1	-1%	-7%	-6%	0%	-3%	-12%	nt
COc1ccc(-c2nc3ccccc3s2)cc1NC(=O)c1cccc(F)c1	nt	i	nt	-6%	-24%	?	nt
CCNC(=O)COC(=O)c1cc(-c2ccco2)nc2ccccc12	25µM*	-23%	28µM*	?	?	?	?
CC[C@H](C)[C@H](NC(=O)[C@H](CC(C)C)NC(=O)[C@@H](N)CO)C(=O)NCC(=O)N[C@@H](CCCN=C(N)N)C(=O)N[C@@H](CC(C)C)C(=O)O	-2%	nt	6%	nt	0%	nt	nt
O=C(O)CC(NC(=O)COc1ccc(Cl)cc1Cl)C(=O)O (stereo unspecified)	2%	-7%	15%	14%	1%	-9%	nt	RECQ1 inh conf=15%;ADP FP counter=5%
CCN(CC)c1ccc(/C=N/OCC(=O)Nc2cccc(C)c2)cc1	4%	3%	?	2%	-6%	-18%	56µM*
Cc1ccc(/C=C2\SC(=S)N(Cc3ccccc3)C2=O)o1	-3%	i	18µM*	?	-10%	1%	nt	RECQ1 inh conf=?;ADP FP counter=34%[91.9 µM]
Cc1cnc(CNc2nc(-c3ccccc3C(F)(F)F)nc3ccccc23)cn1	-6%	nt	i	nt	3%	nt	nt
CCCn1c(C)nc2c(c1=O)c1nc3ccccc3nc1n2CCC1=CCCCC1	-2%	-6%	i	6%	-3%	-8%	nt
O=C(c1ccc(OCCN2CCCCC2)cc1)c1c(-c2ccc(O)cc2)sc2cc(O)ccc12	21%	-5%	?	-18%	-4%	-2%	-7%
CC(=O)Nc1ccc2c(c1)C(C)(C)C(C)N2C (stereo unspecified)	?	-9%	35µM*	-11%	-8%	-17%	79µM*
SMILES	APEX1 inh	PGK inhibitor	RECQ1 inh-1	GLS inhibitor	BLM helicase inh	FEN1 inh	RECQ1 inh-2	others
Cc1ccccc1NC(=O)c1ccccc1OCC(=O)Nc1ccc(Br)cc1	nt	nt	nt	nt	nt	-25%	nt
Cc1cc(C)c(S(=O)(=O)NCC(c2ccc(N(C)C)cc2)N2CCOCC2)c(C)c1 (stereo unspecified)	nt	i	nt	19%	-2%	-5%	nt
O=C(CSc1ccc(Cl)cc1)N1CCN(c2c(Cl)cccc2[N+](=O)[O-])CC1	-4%	2%	8.9µM*	2%	-11%	6%	-27%	RECQ1 inh conf=-6%[114 µM];ADP FP counter=-4%[91.9 µM]
COc1ccccc1-n1c(SCC(=O)Nc2cccc3ccccc23)nc(O)cc1=O	-6%	-2%	?	15%	-18%	3%	-12%
CCN(CC)c1ccc(C=Nc2ccc(C)cc2C)c(O)c1	-1%	-2%	i	3%	-2%	-5%	nt
COC/C=C/C1=CC2=CC(=O)C(C)(OC(=O)CCc3ccccc3)C(=O)C2=CO1 (stereo unspecified)	-5%	nt	-3%	nt	2%	nt	nt
COc1ccc(NCc2nnc(SCC(=O)Nc3nc(-c4ccccc4)cs3)n2-c2ccccc2)cc1	2%	-8%	4%	1%	1%	13%	nt	RECQ1 inh conf=15%;ADP FP counter=?
CC[C@@]1(c2ccccc2)NC(=O)NC1=O	0%	nt	-9%	nt	-3%	nt	nt
Cc1ccc(-n2c(SCc3ccccc3C)nc3[nH]ncc3c2=O)cc1C	nt	-7%	nt	-6%	-11%	-29%	nt
